FLuc modulator: inhibits or activates purified firefly luciferase, miR-21 counter-screen | P08659 | purified FLuc, Km substrates, luminescence inhibition | Potency, µM (titrated, usually from 57.5 µM), without a hit: at the top dose activity change, negative = inhibition, most hits filed as inhibitors | 6.9% of 360,000 active | AID 588342;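 note: plate controls were vehicle for no effect and reference inhibitor for full effect; nearly all actives have a fitted effect of over 55% in size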
Target sequence (P08659 whole entry, looked up): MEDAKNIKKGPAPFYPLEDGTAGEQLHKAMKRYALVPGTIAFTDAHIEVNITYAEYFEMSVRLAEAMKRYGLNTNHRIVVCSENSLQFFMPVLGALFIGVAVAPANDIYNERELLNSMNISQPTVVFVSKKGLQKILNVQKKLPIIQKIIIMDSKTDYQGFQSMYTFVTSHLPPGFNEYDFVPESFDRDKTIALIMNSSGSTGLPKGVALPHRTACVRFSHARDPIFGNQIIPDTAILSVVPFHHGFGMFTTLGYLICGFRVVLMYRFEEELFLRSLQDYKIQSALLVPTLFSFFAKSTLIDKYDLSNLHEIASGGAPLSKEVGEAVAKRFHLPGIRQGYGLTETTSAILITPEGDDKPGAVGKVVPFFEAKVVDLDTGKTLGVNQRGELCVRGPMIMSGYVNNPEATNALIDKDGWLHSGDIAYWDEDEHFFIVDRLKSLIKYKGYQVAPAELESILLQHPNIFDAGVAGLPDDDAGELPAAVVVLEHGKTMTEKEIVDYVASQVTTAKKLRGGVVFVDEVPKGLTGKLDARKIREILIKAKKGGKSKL
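Biochemical qHTS of compounds, final roughly 60 µM downward over six points, against 10 nM purified firefly luciferase using Km concentrations of substrates (10 uM D-luciferin, 10 uM ATP) in Tris acetate pH 7.5 buffer; luminescence output.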
SMN2 splice up: SMN2 splice variant enhancement. HEK293 SMN2-luciferase splicing reporter, luminescence, 30-36 h. Potency, µM (doses to about 46.1 µM), for the others: top-dose activity change, positive = activation, actives largely listed as activators. 2.8% of 210,000 active. AID 1458; note: % of control where 0% means no effect; nearly all actives have a fitted effect of over 55% in size
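qHTS luciferase splicing reporter: luminescence rises when SMN2 exon 7 is included in transfected HEK293 cells. Compound exposure lasted 30-36 h at 37C, with 4.5 mM final sodium butyrate as control, followed by a ONE-Glo read.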
NPC1 prom act: NPC1 promoter activation | Potency, µM (titrated, usually from 9.22 µM), without a hit: top-dose activation, actives largely listed as activators | 2.4% of 320,000 active | Huh7 NPC1 promoter luciferase reporter, 24 h; note: % of control where 0% means no effect; nearly all actives have a fitted effect of over 60% in size
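Readout is luciferase luminescence, reflecting NPC1 promoter activation in stably transfected Huh7 cells after 24 h compound exposure at 37 °C in reduced-serum medium with 10% FBS.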
Rab9 promoter act: activates the Rab9 promoter; 2.8% of 320,000 active; Huh7 Rab9 promoter-luciferase reporter, luminescence, 24 h; AID 485297; Potency, µM (highest dose often 9.22 µM), inactives show top-dose activation, negative = inhibition, hits mostly activators; note: % of control where 0% means no effect; nearly all actives have a fitted effect of over 60% in size
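Cell-based reporter: Huh7 stable for Rab9 promoter-driven luciferase, plated in reduced-serum medium with 10% FBS at 1500 cells/well, compound-treated 24 h at 37 °C, luminescence read after 10 min reagent.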
ELG1 genotox: genotoxicity induction in ELG1-luciferase HEK293T cells; Potency, µM (top dose mostly 46 µM), for inactives: top-dose activity change, positive = activation, usual class: activators; 1.3% of 330,000 active; HEK293T ELG1-luciferase reporter, luminescence, 16 h; note: % of control where 0% means no effect; nearly all actives have a fitted effect of over 60% in size
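16 hr compound incubation (37 °C, 5% CO2) of HEK293T cells carrying luciferase-tagged ELG1; luciferase then measured by ONE-Glo luminescence after 30 min at RT.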
* hit, by the source's call; ? = inconclusive; . = no result given; [ ] = dose if it differs, or a comment. The list is not random: actives were taken first. Their share in the collection is about 7.4%. Calls come from the whole dose curve; as a rule, active = well fitted curve in the direction sought with a large enough effect; inconclusive = small, poorly fitted or top-dose-only effect, or another doubt; inactive = no such curve, though single readings can be large; an effect the other way counts as inactive or inconclusive. Potency is the fitted concentration of half-maximal effect.

SMILES	FLuc modulator	SMN2 splice up	NPC1 prom act	Rab9 promoter act	ELG1 genotox
CC(C)NC(=O)CCc1nnc(Cc2cccc(C(F)(F)F)c2)o1	15.1µM*	.	?	?	?
COc1cc(C(=O)NC(=S)Nc2ccc3c(c2)OCO3)cc(OC)c1OC	?	.	1.1%	-9.8%	-1.6%
COc1ccc(/C=C/C(=O)Oc2cccc(/C=N/NC(=O)c3cccc(F)c3)c2)cc1	2.39µM*	11.2µM*	3.55µM*	2.82µM*	?
O=C(Nc1cnn(C23CC4CC(CC(C4)C2)C3)c1)c1cc(-c2ccccc2)on1	-1.3%	5.0%	-1.0%	-4.9%	-2.0%
Cc1ccc(-c2c(C(=O)Nc3ccc(F)c(F)c3)oc(=O)c3ccccc23)cc1	-0.6%	-1.6%	.	.	.
Cc1ccc(C)n1-c1ccc(NC(=O)c2ccccc2)cc1	8.49µM*	11.2µM*	28.1%	?	?
Cc1cc(C)c(C(=O)COC(=O)c2cccnc2Cl)c(C)c1	16.9µM*	-0.3%	-2.2%	-0.3%	-0.8%
CCCOc1ccc(C(=O)Nc2ccc(C)cc2[N+](=O)[O-])cc1	-10.0%	-14.6%	?	?	3.0%
c1ccc(C(CCN2CC3CCC(CC3)C2)c2ccccc2)cc1	.	1.9%[9.22 µM]	.	.	.
O=C(NCCNc1ccccc1[N+](=O)[O-])c1cc(F)c(F)cc1Cl	19µM*	.	?	?	?
COCCNC(=O)CCN1C(=O)c2cccnc2Oc2ccc(C)cc21	-2.1%	.	.	.	.
CCn1c(C(=O)NCc2cc(Br)ccc2OC)cc2oc3ccccc3c21	2.6%	-13.5%	.	.	.
CCCSc1nc2c(c(=O)[nH]1)C(c1ccc(O)c(OCC)c1)CC(=O)N2 (configuration not stated)	-14.6%	.	.	.	.
N#Cc1ccc(/C=C(\C(=O)C(=O)O)c2ccc3ccccc3n2)cc1	?	.	0.7%	?	?
O=S(=O)(NCc1ccccn1)c1cc(C(F)(F)F)ccc1Cl	-2.5%	-5.5%	-3.2%	-1.9%	-1.0%
COc1ccc(/C=C\C(=O)Oc2cccc(/C=N/NC(=O)Cc3ccc(OC)c(OC)c3)c2)cc1	10.7µM*	12.6µM*	?	?	?
Cc1cc(C)cc(NC(=O)NCc2noc3ccccc23)c1	-2.4%	.	.	.	.
COc1cc(C(=O)N/N=C/c2cn(Cc3cccc(F)c3)c3ccccc23)ccc1O	?	.	-2.8%	0.9%	0.4%
O=Cc1cn(-c2ccccc2)nc1-c1ccc(F)cc1	12µM*	.	21.8%	5.3%	-5.8%
COc1ccc(C(=O)NCCSc2ccccc2)cc1OC	?	14.1µM*	?	?	?
COc1ccc2sc3ccccc3c(=O)c2c1OC	15.1µM*	18.9%	?	?	?
Cc1ccccc1Nc1nc(N)nc(CSc2ccc(F)cc2)n1	10.7µM*	.	2.51µM*	3.16µM*	8.2µM*
COC(=O)c1cccc(NC(=O)c2nn(C(C)C)c(=O)c3ccccc23)c1	-0.6%	-11.6%	18.3%	-1.4%	8.7%
Cc1ccc(-c2[nH]c3ccccc3c2SCCNC(=O)c2ccc(S(=O)(=O)N(C)C)cc2)cc1	-4.1%	-13.8%	.	.	.
O=c1[nH]cnc2scc(-c3ccc(-c4ccccc4)cc3)c12	1.2µM*	14.1µM*	1.12µM*	1.12µM*	1.78µM*
SMILES	FLuc modulator	SMN2 splice up	NPC1 prom act	Rab9 promoter act	ELG1 genotox
COc1ccc(-c2nc3cnc(N4CCNCC4)nc3n(C3CC3)c2=O)cc1	.	7.0%	.	.	.
O=C(Nc1cccc(C(=O)N2CCCCC2)c1)c1nsc2ccccc12	5.36µM*	.	.	.	.
CN(c1ccccc1)c1nc2ccsc2c(=O)s1	12µM*	?	?	3.16µM*	13µM*
COC(=O)CNC(=O)c1cccc(Cl)c1	-2.1%	7.5%	-3.5%	-1.5%	-0.4%
CC(C)(C)C(=O)/C=C/c1ccc(Oc2ccccc2)cc1	6.01µM*	.	?	6.31µM*	?
Clc1cccc(-c2cc3nc4c(c(N5CCN(c6cnccn6)CC5)n3n2)CCCC4)c1	12µM*	-59.6%	-1.0%	9.0%	-1.3%
CC1CCC(Nc2nc3c(-c4ccc(Cl)cc4)nnn3c3ccccc23)CC1 (configuration not stated)	1.4%	-9.9%	.	.	.
COCC1C2CC[C@H]3C(OCc4ccc(OC)cc4)OC[C@]4(C)[C@H]3C2=C(CN4C(=O)OC(C)(C)C)[C@H](C)C1COC (some centres not stated)	.	-35.4%	.	.	.
CCOc1ncccc1C(=O)OCC(=O)c1ccc(C)c(C)c1	10.7µM*	?	?	?	8.7%
O=C(O)COc1ccccc1C1Nc2ccccc2-c2nnc(SCc3ccc(Cl)cc3)nc2O1 (configuration not stated)	?	-4.8%	.	.	.
O=C(Nc1cc(S(=O)(=O)N2CCOCC2)ccc1Cl)c1cc2ccccc2o1	.	.	-6.2%	1.9%	-1.5%
Cc1ccc(C(=O)Nc2ccn(Cc3ccc(F)cc3)n2)o1	15.1µM*	.	?	?	18.5%
Cc1ccc(C(=O)Nc2ccsc2C(=O)O)cc1	2.69µM*	.	0.708µM*	0.447µM*	23.1µM*
O=c1[nH]c(COc2ccc(Cl)cc2Cl)nc2ccccc12	1.69µM*	.	2.51µM*	2.24µM*	9.2µM*
CN1CCN(C(CNC(=O)C(=O)Nc2ccc(F)cc2F)c2ccc3c(c2)OCO3)CC1 (configuration not stated)	-1.2%	.	.	.	.
Cc1cc(C(=O)Cn2nc(C(=O)O)c3ccccc3c2=O)c(C)n1-c1ccc(OC(F)F)cc1	-16.3%	-51.5%	0.1%	0.8%	-10.6%
Cc1cccc(C(C)C)c1NC(=O)c1ccc2c(c1)CCN2S(C)(=O)=O	-1.8%	-26.9%	.	.	.
Cc1ccccc1C(=O)Nc1nnc(SCC(=O)NCc2ccco2)s1	1.69µM*	.	1.78µM*	1.78µM*	2.91µM*
COc1ccc(-n2nc([N+](=O)[O-])c(=NCCC3=CCCCC3)n2O)cc1	?	?	?	3.55µM*	?

Assay outcomes deposited in PubChem by National Center for Advancing Translational Sciences (NCATS).
